Screening data deposited in PubChem by National Center for Advancing Translational Sciences (NCATS).
MCF10A rerep – induces DNA re-replication in MCF 10a normal breast cells. MCF 10A DNA re-replication, Hoechst nuclear intensity, 48 h. Potency, µM (titrated, usually from 46.1 µM), for the others: at the top dose activity, positive = re-replication, usual class: activators. hit rate 2.9% among 350,000. AID 624296; further: potency means the concentration at half of the fitted maximal effect; % of control where 0% means no effect; nearly all actives have a fitted effect of over 50% in size
KB-3-1 tox – kills parental KB-3-1 adenocarcinoma cells. KB-3-1 viability, CellTiter-Glo ATP luminescence, 72 h. Potency, µM (top dose mostly 46.1 µM), most hits filed as cytotoxic. hit rate 1.4% among 400,000; further: potency means the concentration at half of the fitted maximal effect; on the % scale 0 is the no-effect control and ±100 the full control effect; nearly all actives have a fitted effect of over 60% in size
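Using CellTiter-Glo luminescence, growth of non-resistant KB-3-1 adenocarcinoma cells is assessed 72 h after pin-tool compound addition at 37 °C. Normalized responses across the concentration series yield fitted curves.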
IL-1B inflam inh – inhibitors of inflammasome signaling (IL-1 beta secretion). THP-1 LPS/ATP IL-1B secretion, AlphaLISA, 16 h; stronger effect = lower value. activity change, % at 57.5 µM. hit rate 4.7% among 360,000. AID 743279; in the data active means activity change below about -50%; inconclusive means mostly about -30% to -49%; further: on the % scale 0 is the no-effect control and ±100 the full control effect
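THP-1 cells pretreated 1 hr with compounds (up to 57.5 uM final), then stimulated with LPS (250 ng/mL final) plus ATP (1.25 mM final); secreted IL-1B measured by AlphaLISA after 16 hr, decreased signal indicating inhibition.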
KB-V1 MDR tox – kills drug-selected multidrug resistant KB-V1 cells | KB-V1 MDR cells viability, CellTiter-Glo, 72 h | Potency, µM (top dose mostly 46.1 µM), usual class: cytotoxic | hit rate 3.4% among 400,000 | AID 1347076; further: potency means the concentration at half of the fitted maximal effect; on the % scale 0 is the no-effect control and ±100 the full control effect; nearly all actives have a fitted effect of over 60% in size
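Cytotoxicity toward P-gp-expressing KB-V1 cells was determined as loss of CellTiter-Glo luminescence after 72 h at 37 degrees C. Compounds were tested in quantitative HTS format across a concentration range, with curves fitted to normalized data.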
SW480 rereplic – DNA re-replication induction in SW480 cells; Potency, µM (top dose mostly 46.1 µM), for inactives: at the top dose re-replication activation, hits mostly activators; SW480 DNA re-replication, Hoechst DNA content imaging, 48 h; hit rate 1.8% among 340,000; further: potency means the concentration at half of the fitted maximal effect; % of control where 0% means no effect; nearly all actives have a fitted effect of over 55% in size
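Hoechst fluorescence of nuclei (405 nm excitation, 500-530 nm emission) measured by plate-scanning imager after 48 hr compound exposure at 37 C; re-replication scored as increased number of nuclei with elevated intensity.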
Numbers without * were called inactive. Most compounds without a hit are left out; they make up all but 9.9% or so of the library. Unless noted, the call rests on the fitted dose curve; in most records, active means well fitted curve in the direction sought with a large enough effect; inconclusive means small, poorly fitted or top-dose-only effect, or another doubt; inactive means no such curve, though single readings can be large; an effect the other way counts as inactive or inconclusive.

How did O=C(Oc1c(CN2CCOCC2)cc(Cl)c2cccnc12)c1ccccc1Cl do in these assays?
MCF10A rerep: inconclusive; KB-3-1 tox: inconclusive; IL-1B inflam inh: -91*; KB-V1 MDR tox: inconclusive; SW480 rereplic: 17%

How did Cc1cccc(C(=O)N[C@H](C(=O)Nc2ncc(C)s2)C(C)C)c1 do in these assays?
MCF10A rerep: 25%; KB-3-1 tox: inconclusive; IL-1B inflam inh: inconclusive; KB-V1 MDR tox: 16µM*; SW480 rereplic: inconclusive

What do the screens show for `COc1ccc(CCNC(=O)c2ccc(CS(=O)(=O)Cc3ccc(C)cc3)o2)cc1OC`?
KB-3-1 tox: inactive; IL-1B inflam inh: 17; KB-V1 MDR tox: inconclusive

How did Cc1ccc(C)c(S(=O)(=O)N2CCCC2CNC(=O)C(=O)NCc2ccccc2)c1 (stereo not given) do in these assays?
MCF10A rerep: -5%; KB-3-1 tox: inactive; IL-1B inflam inh: 7; KB-V1 MDR tox: 8.2µM*; SW480 rereplic: 3%

How did O=C(c1ccc(Br)o1)N1CCN(C/C=C/c2ccccc2)CC1 do in these assays?
MCF10A rerep: 3%; KB-3-1 tox: inactive; IL-1B inflam inh: -6; KB-V1 MDR tox: inactive; SW480 rereplic: -18%

What do the screens show for `O=C(O)c1ccc(Cl)c(S(=O)(=O)N(Cc2ccccc2)c2ccccc2Cl)c1`?
MCF10A rerep: 8.2µM*; KB-3-1 tox: inconclusive; IL-1B inflam inh: 0; KB-V1 MDR tox: inconclusive; SW480 rereplic: 1%

What do the screens show for `Cc1onc(-c2ccccc2Cl)c1C(=O)NCc1ccco1`?
MCF10A rerep: 2%; KB-3-1 tox: inconclusive; IL-1B inflam inh: -77*; KB-V1 MDR tox: inactive; SW480 rereplic: 3%

How did C[n+]1ccc(/C=C/c2c[nH]c3ccc(F)cc23)cc1 do in these assays?
MCF10A rerep: inconclusive; KB-3-1 tox: 8.2µM*; IL-1B inflam inh: 31; KB-V1 MDR tox: inactive; SW480 rereplic: inconclusive

How did COC(=O)N/N=C/c1cc(Cl)cc(Cl)c1OCc1ccc(F)cc1 do in these assays?
MCF10A rerep: 0%; KB-3-1 tox: inactive; IL-1B inflam inh: -5; KB-V1 MDR tox: 23µM*; SW480 rereplic: inconclusive

Results for NCCCC(O)(P(=O)(O)O)P(=O)(O)O ?
MCF10A rerep: -1%; SW480 rereplic: -10%

Results for Cc1ccc(C(Nc2ccccn2)c2ccc3cccnc3c2O)cc1 (stereo not given) ?
KB-3-1 tox: inconclusive; KB-V1 MDR tox: inactive

How did CSc1ccccc1OCc1cc(C(=O)N2CCN3CCCC3C2)no1 (stereo not given) do in these assays?
MCF10A rerep: inconclusive; KB-3-1 tox: inactive; IL-1B inflam inh: -5; KB-V1 MDR tox: inactive; SW480 rereplic: 1%

Results for CCOC(=O)C1=C(COC(=O)c2cc(S(=O)(=O)N3CCOCC3)ccc2F)NC(=O)NC1C (stereo not given) ?
MCF10A rerep: 6%; KB-3-1 tox: inactive; IL-1B inflam inh: -95*; KB-V1 MDR tox: inactive; SW480 rereplic: -8%

What do the screens show for `COc1ccccc1/C=C1\SC(=S)N(CCC(=O)Nc2cccc(O)c2)C1=O`?
MCF10A rerep: 10µM*; KB-3-1 tox: inactive; IL-1B inflam inh: -25; KB-V1 MDR tox: inactive; SW480 rereplic: -24%

What do the screens show for `COc1cccc(/C=N/NC(=O)c2cc3c(OC)cccc3[nH]2)c1O`?
MCF10A rerep: 0%; KB-3-1 tox: inconclusive; IL-1B inflam inh: 69; KB-V1 MDR tox: inconclusive; SW480 rereplic: 9.2µM*

What do the screens show for `C#CCOCCOCCOCCNc1nc(N2CCN(C(=O)[C@H](CC(N)=O)n3cc(C(N)[C@H](C)CC)nn3)CC2)nc(N2CCN(C(=O)[C@H](CC(N)=O)n3cc(C(N)[C@@H](C)CC)nn3)CC2)n1` (stereo not given in full)?
MCF10A rerep: 2%; KB-3-1 tox: inconclusive; IL-1B inflam inh: 18; KB-V1 MDR tox: inactive; SW480 rereplic: -3%

What do the screens show for `O=C(COC(=O)C1CCN(c2ccc(C(F)(F)F)cn2)CC1)Nc1cc(F)ccc1F`?
MCF10A rerep: -4%; KB-3-1 tox: inactive; IL-1B inflam inh: 8; KB-V1 MDR tox: inactive; SW480 rereplic: -8%

How did CC(C)(C)OC(=O)NCC(=O)Oc1cc2oc(=O)cc(-c3ccccc3)c2cc1Cl do in these assays?
MCF10A rerep: 23µM*; KB-3-1 tox: inactive; IL-1B inflam inh: 0; KB-V1 MDR tox: inactive; SW480 rereplic: 21µM*

What do the screens show for `CCN(CC)C(=O)c1[nH]cnc1C(=O)Nc1ccc(OC)cc1`?
MCF10A rerep: -20%; KB-3-1 tox: inconclusive; IL-1B inflam inh: -22; KB-V1 MDR tox: inactive; SW480 rereplic: 1.8µM*

What do the screens show for `CCCCN(CCCC)S(=O)(=O)c1ccc(NS(=O)(=O)c2ccc(NC(C)=O)cc2)cc1`?
MCF10A rerep: 15µM*; KB-3-1 tox: inactive; IL-1B inflam inh: -6; KB-V1 MDR tox: inactive; SW480 rereplic: 2%

What do the screens show for `COc1ccc(-c2nnc3ccc(SC(C)C)nn23)cc1OC`?
KB-3-1 tox: inactive; KB-V1 MDR tox: 21µM*

Results for Cc1cc(NC(=O)C2CCN(S(=O)(=O)c3cccc4nsnc34)CC2)ccc1Br ?
KB-3-1 tox: inactive; KB-V1 MDR tox: inactive

How did COc1ccc(Oc2ccc3c(C(F)(F)F)cc(C(F)(F)F)nc3n2)cc1 do in these assays?
MCF10A rerep: 6%; KB-3-1 tox: inactive; IL-1B inflam inh: -3; KB-V1 MDR tox: 16µM*; SW480 rereplic: 1%

How did Cc1cccc(C)c1OCc1cc(C(=O)N2CCN(C3CCCC3)CC2)no1 do in these assays?
MCF10A rerep: 7%; KB-3-1 tox: inactive; IL-1B inflam inh: -14; KB-V1 MDR tox: inactive; SW480 rereplic: -1%

Results for NC(=O)CC(NC(=O)c1ccc(Br)cc1)c1ccc(N2CCCCCC2)c([N+](=O)[O-])c1 (stereo not given) ?
MCF10A rerep: inconclusive; KB-3-1 tox: inactive; IL-1B inflam inh: -1; KB-V1 MDR tox: inactive; SW480 rereplic: 6%

What do the screens show for `CCOC(=O)c1c(S(=O)(=O)N2CCCC(C(=O)NCc3ccccc3OC)C2)c(C)n(C)c1C` (stereo not given)?
KB-3-1 tox: inactive; KB-V1 MDR tox: inactive

What do the screens show for `O=C(COC(=O)/C=C/C(=O)N1CCN(c2ccccc2)CC1)NCc1ccc(F)cc1`?
MCF10A rerep: 13%; KB-3-1 tox: inactive; IL-1B inflam inh: -15; KB-V1 MDR tox: inactive; SW480 rereplic: -3%

Results for NC1=NC(=O)C2(COC(c3cccnc3)OC2)S1 (stereo not given) ?
MCF10A rerep: -39%; KB-3-1 tox: inactive; IL-1B inflam inh: 1; KB-V1 MDR tox: inactive; SW480 rereplic: 30%

What do the screens show for `CCC1CCCCN1c1cc(C)nc2cc(-c3cccc(C)c3)nn12` (stereo not given)?
MCF10A rerep: 3.5µM*; KB-3-1 tox: inactive; IL-1B inflam inh: -99*; KB-V1 MDR tox: inactive; SW480 rereplic: inconclusive

How did CSCCC(NS(=O)(=O)c1ccc(C)cc1)C(=O)N1CCCCCCC1 (stereo not given) do in these assays?
MCF10A rerep: -3%; KB-3-1 tox: inactive; IL-1B inflam inh: -4; KB-V1 MDR tox: 16µM*; SW480 rereplic: -3%

Results for Cc1ccc(C(=O)Sc2cccccc2=O)cc1 ?
MCF10A rerep: 2.1µM*; KB-3-1 tox: inconclusive; IL-1B inflam inh: -97*; KB-V1 MDR tox: 2.6µM*; SW480 rereplic: inconclusive
